# Assay outcomes: PubChem BioAssay, National Center for Advancing Translational Sciences (NCATS)
# Compounds with a hit are over-represented: about 12% of the library has one in this group of screens.
# Sm TGR block: qHTS Assay for the Inhibitors of Schistosoma Mansoni Peroxiredoxins. purified TGR, DTNB reduction, TNB absorbance 405 nm. hit rate 3% among 360,000. AID 485364, 2010. Potency, µM (doses to about 114 µM), without a hit: at the highest dose activity change, negative = inhibition, usual class: inhibitors; active = well fitted inhibition curve with a large enough effect; inconclusive = small, poorly fitted or top-dose-only effect; inactive = no such curve, though single readings can be large or run the other way; note: potency is the fitted concentration of half-maximal effect; % is set by controls: 0 for no effect and ±100 for the full control effect; nearly all actives have a fitted effect of over 60% in size
#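 First, TGR (20 nM dispensed) and NADPH were mixed with compound. Second, a 15 min room-temperature incubation followed. Third, further NADPH and then DTNB were added to start the reaction. Finally, TNB absorbance was monitored kinetically.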
# CHX counter: Cycloheximide Counterscreen for Small Molecule Inhibitors of Shiga Toxin; cell reporter, cycloheximide protein synthesis inhibition counterscreen; max response, %; hit rate 12% among 300,000; in the data active = max response mostly above about 13%, no sharp cut-off; inactive = mostly below about 14%; note: read at 38.3 µM for the half of the compounds with a filed dose; 0% is about no effect
# Shiga inhibitor: A qHTS for Small Molecule Inhibitors of Shiga Toxin | Vero cells, Shiga toxin protein synthesis inhibition reporter | inhibition, % at 38.7 µM | hit rate 9.2% among 290,000; in the data active = inhibition mostly above about 28%, no sharp cut-off; inactive = mostly below about 43%; note: 0% is about no effect
# FMDV inh: High Throughput Screening for Foot and Mouth Disease Virus Antivirals; Potency, µM (series often up to 57.9 µM), inactives show top-dose activity change, negative = inhibition, most hits filed as inhibitors; hit rate 1.2% among 410,000; FMDV antiviral cell-based qHTS; calls by dose curve; tested in HEK293T cells; note: read-out not given here; potency is the fitted concentration of half-maximal effect; % is set by controls: 0 for no effect and ±100 for the full control effect; nearly all actives have a fitted effect of over 45% in size
# Numbers without * were called inactive; ? = inconclusive; . = no result shown; [ ] = another dose, or the depositor's remark.
SMILES,Sm TGR block,CHX counter,Shiga inhibitor,FMDV inh
Cc1cnc(C)c(-c2cc(F)cc3c2OC(CNC(=O)CN2CCCC2)C3)n1 (stereo not given),.,.,.,-1.3%
O=C(NCCc1ccc(Cl)cc1)c1ccc(CSCc2ccc(Cl)cc2)o1,-9.5%,.,.,0.0%
CC(=O)c1cnc2nc(C(F)(F)F)nn2c1C,-6.1%,-2.8,-12.3,-16.5%
CS(=O)(=O)N(CC(=O)Nc1ccc2c(c1)OCO2)c1ccc(Cl)cc1,-15.8%,35.5*,115.9*,44.1%
CC(=O)c1ccc(NC(=O)c2cccc(N3C(=O)c4ccccc4C3=O)c2)cc1,-29.7%,3.6,-10.5,-8.0%
Cc1ccc(CSC2=Nc3ccccc3C3=NC(CC(=O)NC4CCCCC4)C(=O)N23)cc1 (stereo not given),4.6%,.,.,6.2%
COc1cccc(Cn2c(=O)cc(C)c3c(C)nn(-c4ccc(C)cc4)c32)c1,4.7%,.,.,-22.5%
C=CCN(C(=O)C1=NN(C2CCS(=O)(=O)C2)C(=O)CC1)c1nc(-c2ccc([N+](=O)[O-])cc2)cs1 (stereo not given),-5.0%,37.6*,41.9,0.1%
Cc1ccc(C(=O)COC(=O)C(C)N2C(=O)C3C4CCC(C4)C3C2=O)cc1 (stereo not given),2.1%,10.8,4.1,20.7%
Cc1ccc(C)c(NC(=O)CN(C)C(=O)c2ccccn2)c1,.,.,.,1.1%
COc1cccc(C(=O)O/N=C(\N)c2ccc([N+](=O)[O-])cc2)c1,1.3%,32.7*,76.2*,60.1%
COc1ccc(N(C(=O)COc2c(C)cccc2C)S(=O)(=O)c2ccc(Cl)cc2)cc1,-0.3%,.,.,-21.2%
Cc1ccc(CC(=O)O/N=C(\N)c2ccncc2)cc1,-0.3%,29.9*,59.5,0.0%
COc1cccc(NC(=O)CCc2ccccc2)c1,-14.4%,.,.,45.9%
CC(C)C[C@H](NC(=O)[C@@H](N)Cc1ccccc1)C(=O)N[C@@H](Cc1ccccc1)C(=O)N[C@@H](CCC(N)=O)C(=O)N1CCC[C@H]1C(=O)N[C@@H](CCC(N)=O)C(=O)N[C@@H](CCCN=C(N)N)C(=O)N[C@@H](Cc1ccccc1)C(N)=O,.,-1.2,-11.2,.
Cc1cc(OCC(=O)N(Cc2ccco2)c2c(N)n(Cc3ccccc3)c(=O)[nH]c2=O)ccc1Cl,?,.,.,-27.1%
Nc1nc(CN2CCN(c3ccccc3F)CC2)nc(Nc2ccccc2)n1,-21.1%,-2.9,10.8,?
O=C(CSc1nnc(-c2ccccc2Cl)o1)N1CCCC1,-3.4%,51.4*,72.9*,40.3%
Nc1ccc2c(c1)Cc1ccccc1-2,-1.5%,34.4*,64.3*,33.1%
COC(=O)CNc1c(-c2ccccn2)nc2ccc(Br)cn12,39.8µM*,36.1*,48.5*,34.0%
Cn1cnc(S(=O)(=O)N2CCC(C(=O)NCc3ccc(Cl)cc3)CC2)c1,-0.2%,.,.,23.7%
O=C(O)c1ccc(-c2c3nc(c(-c4ccc(C(=O)O)cc4)c4ccc([n-]4)c(-c4ccc(C(=O)O)cc4)c4nc(c(-c5ccc(C(=O)O)cc5)c5ccc2[n-]5)C=C4)C=C3)cc1.[Mn+3],.,-4.1,-10.6,.
O=C(c1ccccc1)c1c(O)nc(-c2ccccc2)n(-c2ccccc2)c1=O,-17.7%,54.0*,77.9*,0.4%
O=c1[nH]c(SCc2c(F)cccc2Cl)nc2c1CCC2,-3.7%,.,.,-1.3%
O=C(Nc1ccc2nsnc2c1)c1cccs1,-2.1%,30.2*,19.9,30.4%
SMILES,Sm TGR block,CHX counter,Shiga inhibitor,FMDV inh
CNC(=O)c1ccc(-c2cc(C(F)(F)F)nn2C)s1,-1.5%,37.9*,62.6*,52.7%
COc1ccc(/C(N)=N/OC(=O)c2ccc(Br)o2)cc1,0.5%,30.7,83.6*,13.3%
CCOC(=O)C1CCN(C(=O)Cn2nc(CC)n3c(cc4sccc43)c2=O)CC1,3.6%,.,.,?
COc1ccccc1CC(=O)Nc1ccc(-c2nnc(-c3ccco3)o2)cc1,1.9%,24.5*,47.3,-19.9%
Oc1ccc(/C=N/N2CCCCC2)c(O)c1O,35.5µM*,1.5,11.7,3.6%
O=C(OCCN1CCOCC1)c1ccccc1Cl,.,.,.,42.7%
Nc1ccc(-c2c3ccc(=O)cc-3oc3cc(O)ccc23)cc1C(=O)O,?,-3.5,-6.8,4.1%
CCOc1ccc2nc(N(CCCN(C)C)C(=O)c3ccc4c(c3)CCCC4)sc2c1,2.7%,1.5,-12.9,-47.3%
COC(=O)c1cccc(NC(=O)C2COc3ccccc3O2)c1C (stereo not given),-27.1%,19.6,53.9,66.5%
COCC(C)Nc1ncnc2c1cnn2-c1ccc(Cl)cc1 (stereo not given),11.4%,32.8*,101.2*,-9.1%
O=C(Nc1ccc2nn(-c3ccccc3)nc2c1)c1cccs1,0.1%,34.8*,72.6*,.
Nc1ccc(C(=O)OCC(=O)Nc2ccc3c(c2)OCO3)cc1[N+](=O)[O-],-1.7%,20.3*,16.7,14.0%
O=C(Nc1nnc(C2CC2)s1)C1Cc2ccccc2CN1S(=O)(=O)c1ccccc1F (stereo not given),12.1%,41.3*,76.3,.
CC(C)c1ccccc1NC(=O)c1cnccn1,-2.1%,4.0,16.6,10.7%
Cc1ccc(C(=O)NCC(c2ccc3c(c2)OCO3)N2CCN(c3ccc(F)cc3)CC2)cc1 (stereo not given),-3.4%,.,.,?
CC(=O)Nc1cccc(/C(C)=N/NC(=S)NC(C)C)c1,-12.7%,28.3*,67.4*,-9.8%
COc1cc(C(=O)Nc2ccc(C(C)=O)cc2)c(Br)c(OC)c1OC,-2.5%,41.8*,70.1*,-10.0%
COc1ccc(C)cc1-n1nnc(S(=O)(=O)c2ccc(C)cc2)c1C,6.9%,.,.,-1.1%
